Source: PubChem (National Center for Advancing Translational Sciences (NCATS))
Sfp inh: inhibitors of Bacillus subtilis Sfp phosphopantetheinyl transferase. Q9F4F7. Biochemical Sfp PPTase activity, qHTS. Potency, µM, for inactives: largest response in the series, negative = inhibition, actives largely listed as inhibitors. 310,000 compounds, 3.5% hits. AID 1490;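 note: the enzyme is Sfp with the accession as filed and its product quenches rhodamine fluorescence; potency is the fitted concentration of half-maximal effect; 0% = enzyme reaction without inhibitor and -100% = no enzyme wells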
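Sfp 15 nM + cpd, 15 min RT; start w/ rhodamine-CoA 5 uM, BHQ-2-YbbR 12.5 uM (final); 50 mM Hepes pH 7.6, 10 mM MgCl2, 0.01% NP-40, 0.01% BSA; read 525/598 nm at 0 and 30 min.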
G9a block: inhibitors of human histone lysine methyltransferase G9a. G9a H3K9 monomethylation, AlphaScreen, 2 h. Potency, µM (series often up to 102 µM), inactives show at the highest dose activity, negative = inhibition, actives largely listed as inhibitors. 350,000 compounds, 8.8% hits. Q96KQ7; note: potency is the fitted concentration of half-maximal effect; nearly all actives have a fitted effect of over 75% in size
Target sequence (Q96KQ7 913-1193 limits assumed): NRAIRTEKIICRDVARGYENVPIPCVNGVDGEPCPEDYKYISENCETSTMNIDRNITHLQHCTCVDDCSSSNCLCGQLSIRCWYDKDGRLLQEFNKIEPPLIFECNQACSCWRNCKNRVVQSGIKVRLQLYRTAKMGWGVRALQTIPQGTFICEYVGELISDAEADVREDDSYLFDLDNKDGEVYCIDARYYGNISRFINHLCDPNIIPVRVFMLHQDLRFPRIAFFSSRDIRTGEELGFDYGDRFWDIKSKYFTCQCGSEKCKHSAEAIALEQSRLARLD
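Quantitative HTS format: methyltransferase activity on a biotin-tagged H3K9 peptide is measured by AlphaScreen, using a rabbit anti-monomethyl-H3K9 antibody with streptavidin donor and anti-IgG acceptor beads. Final levels are 20 nM enzyme, 500 nM peptide, 20 uM SAM; 2 h RT.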
Coupling enz: counter-screen for Giardia aldolase inhibitors: coupling enzyme system | coupling enzyme system counterscreen, AmpLite Red fluorescence | activity change, negative = inhibition, % at 58.2 µM, hits read low | 290,000 compounds, 0.67% hits; in the data active = activity change below about -30%
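Coupling enzymes only (glyceraldehyde-3-phosphate) + compound, at 57.5 uM final, 10 min RT; add substrate/coupling/AmpLite Red mix, 20 min RT; fluorescence ex 525/em 598 nm. Actives flag coupling-system interference.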
Tau fluor cs: counter-screen for tau fibril formation inhibitors; tau K18 P301L Alexa594 fluorescence, heparin fibrillization; Potency, µM (doses to about 57.7 µM), inactives show at the top dose activity change, negative = decrease; 280,000 compounds, 0.93% hits; note: potency is the fitted concentration of half-maximal effect; nearly all actives have a fitted effect of over 55% in size
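Human tau K18 P301L (15 uM unlabeled, 0.24 uM Alexa 594-labeled) in 100 mM sodium acetate pH 7 with 20 uM heparin, 6 hr at 37 C. ThT 30 uM added, 1 hr ambient; Alexa 594 FP and total fluorescence read at 555/632 nm.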
Tau fibril FP: inhibitors of human tau fibril formation; K18 P301L tau heparin fibrillization, Alexa594 FP, 6 h; 280,000 compounds, 0.39% hits; P10636; Potency, µM (top dose mostly 57.7 µM), inactives show at the highest dose activity, negative = inhibition, usual class: inhibitors; note: potency is the fitted concentration of half-maximal effect; nearly all actives have a fitted effect of over 55% in size
Target sequence (P10636 561-689 P618L limits assumed): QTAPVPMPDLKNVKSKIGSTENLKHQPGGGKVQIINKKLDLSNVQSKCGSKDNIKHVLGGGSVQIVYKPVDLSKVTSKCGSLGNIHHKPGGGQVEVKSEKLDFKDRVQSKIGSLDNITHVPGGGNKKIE
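Steps: dispense K18 P301L tau (15 uM plus 0.24 uM Alexa 594 tracer, final) in pH 7 sodium acetate; add compound; add heparin (20 uM final); incubate 6 hr, 37 C; add ThT (30 uM final); after 1 hr ambient, read FP.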
Tau ThT inhib: inhibitors of human tau fibril formation, thioflavin T binding | AID 1460 | Potency, µM (doses to about 57.4 µM), for inactives: top-dose activity, negative = inhibition, hits mostly inhibitors | 270,000 compounds, 2.1% hits | P10636 | recombinant tau K18 P301L, heparin-induced fibrillization, ThT fluorescence; note: potency is the fitted concentration of half-maximal effect; nearly all actives have a fitted effect of over 55% in size
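ThT emission at 510 nm, taken 1 hr after adding 30 uM dye, quantifies aggregates formed when 20 uM heparin acts on human tau K18 P301L for 6 hr at 37 C.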
Starred values were filed as active, the others as inactive; ? = inconclusive; . = no result given; ! = a repeat was not active; [ ] = another dose, or the depositor's remark. Shown are actives, neighbours in structure and some others; about 11% of the full set was active somewhere. Unless noted, calls come from the whole dose curve; as a rule, active = well fitted curve in the direction sought with a large enough effect; inconclusive = small, poorly fitted or top-dose-only effect, or another doubt; inactive = no such curve, though single readings can be large; an effect the other way counts as inactive or inconclusive. Unless noted, % is set by controls: 0 for no effect and ±100 for the full control effect.

SMILES	Sfp inh	G9a block	Coupling enz	Tau fluor cs	Tau fibril FP	Tau ThT inhib
CCOC(=O)C(C)c1c(C)[nH]c(=S)[nH]c1=O (centres undefined)	-4%	23%[12.7 µM]	0	-2%	2%	-10%
COc1ccc(OC)c(-n2c3c(cc(-c4nc(-c5ccc(Cl)cc5)cs4)c2=O)C(=O)CC(C)(C)C3)c1	.	8%[59 µM]	.	-20%	6%	0%
Cc1ccc(-c2nc(S(=O)(=O)c3ccc(C)cc3)c(N3CCOCC3)o2)cc1	-46%	4.5µM*	4	.	.	.
COCCNc1nc(-c2c(C)noc2C)nc2ccccc12	1%	-14%[0.501 µM]	7	.	.	.
COc1ccc(-c2noc(CNS(=O)(=O)c3ccc(Br)cc3)n2)cc1OC	.	-21%[59 µM]	.	-30%	-9%	?
COC(=O)c1c(NC(=S)Nc2ccc(C(=O)N3CCOCC3)cc2)sc2c1CCC2	?	50µM*	1	-26%	-5%	-16%
O=C(CSc1nc2ncc(Br)cc2[nH]1)c1ccc([N+](=O)[O-])cc1	-10%	14µM*	2	?	?	28µM*
CCOc1cc(C2CC(=O)NC3=C2C(=O)C(C(=O)OC)C(C)C3)cc(Cl)c1O (centres undefined)	5%	50µM*	5	-4%	-1%	-6%
CCOc1ccc(CC(=O)C2=C(N3CCOCC3)CC(C)(C)CC2=O)cc1OCC	-2%	25µM*	2	-15%	?	?
CC(C)(C)c1ccc(C(=O)Nc2ccc(C(=O)OCc3cc(=O)n4ccsc4n3)cc2)cc1	.	-3%[12.7 µM]	.	-27%	-7%	-9%
COc1cc(NC2c3ncccc3C(=O)N2Cc2ccco2)cc(OC)c1OC (centres undefined)	-30%	35µM*	-4	-17%	-2%	-20%
CN1CCN(c2ncc3nc(-c4cc(F)cc(F)c4)c(=O)n(Cc4cccs4)c3n2)CC1	1%	8%[0.501 µM]	1	.	.	.
COc1ccc(C2CC(=O)c3cc(-c4nc(-c5cccc([N+](=O)[O-])c5)cs4)c(=O)n(-c4ccccc4C)c3C2)cc1 (centres undefined)	.	3.5µM*	.	-26%	1%	-11%
COc1ccc(C2/C(=C(/O)c3ccc4c(c3)CC(C)O4)C(=O)C(=O)N2CCCN2CCOCC2)cc1 (centres undefined)	4%	45µM*	-1	.	.	.
CC1CCC2(CC1)NC(=O)N(CC(=O)Nc1cccc(S(=O)(=O)N3CCOCC3)c1)C2=O (centres undefined)	2%	-4%	7	-13%	-15%	2%
COc1cccc(C(=O)NC(=S)NCc2ccco2)c1	-16%	?	1	-23%	-9%	-17%
COc1ccccc1NS(=O)(=O)c1cc(NC(=O)Nc2ccccc2)ccc1N1CCCCC1	?	10µM*	-1	?	22µM*	17%
O=C(c1ccncc1)N1CCC[C@@]2(CCN(c3cccc(-c4ccccc4)c3)C2)C1	-15%	-15%[12.7 µM]	-1	.	.	.
O=C(N/N=C/c1c[nH]c2ccccc12)c1cccc([N+](=O)[O-])c1	6%	13%[59 µM]	-2	?	?	?
Cc1ccc(C)c2[nH]c(=O)c(C(c3nnnn3Cc3ccccc3)N3CCc4ccccc4C3)cc12 (centres undefined)	?	3.2µM*	-29	-21%	?	22µM*
CN(CCCNC(=O)c1cc2c(Cl)nc3ccccc3c2s1)Cc1ccccc1	79µM*	?	-1	?	?	8%
Cc1ccccc1CN1CCc2nc(N3CCN(c4ncccn4)CC3)ncc2C1	.	?	.	-4%	-9%	?
COc1cc(OC)c(N(C)C(=O)CSc2c3c(nc4ccc(Cl)cc24)CCCC3)cc1Cl	.	?	.	-10%	-1%	-17%
O=C(O)C1(C(=O)O)CCC1.[NH2-].[NH2-].[Pt+2]	6.3µM*	.	2	.	.	.
N[C@@H](Cc1ccc(F)cc1)C(=O)O	.	10µM*!	.	-5%	0%	-7%
SMILES	Sfp inh	G9a block	Coupling enz	Tau fluor cs	Tau fibril FP	Tau ThT inhib
COc1ccc(OC)c(S(=O)(=O)Nc2ccc(-c3ccc4nncn4n3)cc2)c1	.	13µM*	.	.	.	.
COc1ccccc1NS(=O)(=O)c1cc([N+](=O)[O-])ccc1N/N=C/c1sc(N2CCOCC2)nc1-c1ccccc1	?	40µM*	0	?	17%	?
Cc1cccc(Nc2nnc(SCC(=O)Nc3ccccc3[N+](=O)[O-])s2)c1	8%	-24%[59 µM]	-4	?	?	?
COC(=O)Cc1[nH]n(-c2nc3ccccc3s2)c(=O)c1C(C)=O	79µM*	?	4	-9%	3%	-26%
NNC(=S)Nc1ccc(S(=O)(=O)N2CCOCC2)cc1	-10%	.	-2	?	16%	?
Cc1nc2ccccn2c1/C(O)=C1\C(=O)C(=O)N(CCN2CCOCC2)C1c1ccncc1 (centres undefined)	5%	?	5	-7%	-10%	-9%
Cn1c(-c2ccco2)n[nH]c1=S	-14%	4.5µM*	1	4%	7%	3%
CC(C)(C)C(=O)NC(=S)Nc1ccc(Cc2ccncc2)cc1	-2%	35µM*	2	.	.	.
Cc1ccc(C)c(S(=O)(=O)N2CCN(Cc3cc4c(cc3O)OCO4)CC2)c1	.	1.4µM*	.	.	.	.
COc1ccc(N2CCN(C(=O)CCn3c(=O)c4cccn4c4cccnc43)CC2)cc1	.	-43%[59 µM]	.	-9%	2%	-14%
CC(=O)Nc1ccc(S(=O)(=O)/N=C2/NC(=O)/C(=C\c3ccco3)S2)cc1	0%	22µM*	1	-10%	-2%	?
COC(=O)CSc1nc(N)c2c3c(sc2n1)C(c1ccccc1)SC(c1ccccc1)C3 (centres undefined)	40µM*	?	-4	-29%	-15%	?
COc1cccc(OC)c1C(=O)NC(=S)Nc1ccc2c(c1)OCCO2	6%	56µM*	0	-19%	0%	-10%
CCOC(=O)C1C(=O)CC(C)(O)C(C(=O)OCC)C1c1ccc(N(CC)CC)cc1 (centres undefined)	15%	14µM*	2	-11%	1%	-7%
CC(NC(=O)CCNC(=O)c1ccccc1Cl)c1ccc(-n2ccnc2)cc1 (centres undefined)	13%	-41%	.	.	.	.
CN1CCCN(Cc2ccccc2Br)CC1	79µM*	22µM*	0	.	.	.
COc1cc(-c2nc3n(n2)C(c2ccc(F)cc2)C(C(N)=O)=C(C)N3)cc(OC)c1OC (centres undefined)	.	-36%[59 µM]	.	-7%	-2%	-11%
CCCC(CCC)C(=O)NC1CC(=O)N(c2ccc3c(c2)OCCO3)C1 (centres undefined)	.	-2%[59 µM]	.	4%	-4%	4%
CCCC(=O)NCc1ccc2c(c1)cc(C)n2C	?	20%[59 µM]	-19	6%	10%	0%
CCOCCCN1C(=O)C(=O)N(CC(=O)N2c3ccccc3NC(=O)CC2C)C1=O (centres undefined)	.	-3%[2.33 µM]	.	.	.	.
O=C(NCc1ccco1)c1ccc2c(c1)N(Cc1ccc(Cl)cc1)C(=O)c1ccccc1S2(=O)=O	.	-38%[59 µM]	.	-30%	?	-1%
O=C(NC(=S)Nc1ccc2c(c1)OCCO2)c1ccccc1F	-11%	32µM*	0	-25%	-13%	?
N#CCCN(C(=O)COC(=O)COc1ccccc1Cc1ccccc1)c1ccccc1	.	-5%[12.7 µM]	.	.	.	.
CN(CC(=O)Nc1ncn[nH]1)S(=O)(=O)c1ccc(Br)cc1	5%	2%	.	.	.	.
